We go through 13 molecules from PubChem BioAssay (NCI).

Test systems include DU-145 prostate; K-562 leukemia; MALME-3M melanoma; MDA-MB-231 breast; RXF 393 renal; SF-268 CNS; SF-295 CNS; SF-539 CNS; UACC-257 melanoma; M14 melanoma.
Assay in all cases: NCI-60 one-dose screen, 48 h (100 = growth as untreated, 0 = no growth, -100 = all killed)
Settings in all cases: 10 µM unless noted

Compounds without any hit were thinned out: in the full panel of roughly 83,000, 20% have a hit.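 Assay: single dose, 48 h. Readout: percent growth (0 = no net growth; negative = cell death). Active: <10.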 Values without a mark were called inactive. The source made the active and inactive calls.

Turning to `N#Cc1c(NC(=O)c2cccs2)[n+]([O-])c2cc(C(F)(F)F)ccc2[n+]1[O-]`, the growth is 114% in the assay with DU-145 prostate; 87.7% in the assay on K-562 leukemia; 132% in the assay with MALME-3M melanoma; 96.8% in the assay on MDA-MB-231 breast; 109% in the assay with RXF 393 renal; 105% with SF-268 CNS. The growth is 97.9% in the assay on SF-295 CNS, 101% in the assay with SF-539 CNS, 91.4% with UACC-257 melanoma and 116% in the assay with M14 melanoma.
For the molecule `COc1ccc(Cc2nc(C#N)c(N3CCN(c4ccc(F)cc4)CC3)o2)cc1`, the growth in the assay with DU-145 prostate was 100%; in the assay with K-562 leukemia, 75.3%; in the assay on MALME-3M melanoma, 104%; with MDA-MB-231 breast it was 98.4%; in the assay on RXF 393 renal it was 76%; in the assay on SF-268 CNS, 90.5%. For the same molecule, the growth with SF-295 CNS was 95.5%; in the assay with SF-539 CNS, 98.2%; in the assay with UACC-257 melanoma, 112%; in the assay on M14 melanoma, 90%.
`O=C1NCc2ccc3c(-c4cccc(Cl)c4)c[nH]c3c21`: the growth is 23.3% in the assay on DU-145 prostate; 10.6% in the assay with K-562 leukemia; 65.9% in the assay on MALME-3M melanoma; 47.6% with MDA-MB-231 breast; -3.81% (active) in the assay with RXF 393 renal; 52.6% in the assay with SF-268 CNS. Further, the growth is 7.18% (active) in the assay with SF-295 CNS, -15.8% (active) in the assay on SF-539 CNS, 35.6% in the assay with UACC-257 melanoma and 15.9% in the assay with M14 melanoma.
As for `C#Cc1ccccc1NC(=O)c1sc2nc3c(cc2c1N)CCCCC3`, the growth in the assay on DU-145 prostate was 104%; with K-562 leukemia, 90.5%; in the assay on MALME-3M melanoma, 102%; in the assay with MDA-MB-231 breast, 93.5%; with RXF 393 renal, 113%; in the assay with SF-268 CNS, 104%. Moreover, the growth in the assay on SF-295 CNS is 113%; in the assay on SF-539 CNS, 101%; in the assay on UACC-257 melanoma it was 110%; in the assay with M14 melanoma, 93.9%.
`CCN1CCN(c2ccc(NC(=O)Nc3nc4ccc(-c5ccccc5OC)cc4s3)cc2)CC1`: the growth with DU-145 prostate was -84.4% (active); in the assay on K-562 leukemia, -67.4% (active); in the assay with MALME-3M melanoma, -80.3% (active); with MDA-MB-231 breast, -74% (active); in the assay on RXF 393 renal it was -74.2% (active); with SF-268 CNS it was -59.4% (active). For the same molecule, the growth was -79.9% (active) with SF-295 CNS, -82.6% (active) in the assay on SF-539 CNS, -71.9% (active) in the assay with UACC-257 melanoma and -70.1% (active) with M14 melanoma.
As for `NS(=O)(=O)c1ccc(-n2nc(-c3ccccc3)ccc2=O)cc1`, the growth with DU-145 prostate was 109%; with K-562 leukemia it was 89.3%; in the assay on MALME-3M melanoma, 82.5%; in the assay on MDA-MB-231 breast, 108%; in the assay on RXF 393 renal, 125%; with SF-268 CNS, 106%. The growth was 260% with SF-295 CNS, 95.3% in the assay on SF-539 CNS, 111% with UACC-257 melanoma and 118% in the assay with M14 melanoma.
As to `CCCCCCCCCCCCCC1=NCC[N+]1(CCO)Cc1ccccc1` (stereo not given), the growth was -89.2% (active) with DU-145 prostate; -50.9% (active) with K-562 leukemia; -75.8% (active) with MALME-3M melanoma; -79.9% (active) with MDA-MB-231 breast; -92.3% (active) in the assay with RXF 393 renal; -69.9% (active) with SF-268 CNS. Also, the growth is -71.7% (active) with SF-295 CNS, -93.8% (active) with SF-539 CNS, -71.8% (active) with UACC-257 melanoma and -79.4% (active) in the assay on M14 melanoma.
For `COc1cc([C@H](C)c2ccc3ccccc3c2)cc(OC)c1OC`, the growth in the assay on DU-145 prostate is 17.6%; with K-562 leukemia it was 8.51% (active); with MALME-3M melanoma, 64%; in the assay on MDA-MB-231 breast, 33.8%; with RXF 393 renal, -10.5% (active); in the assay with SF-268 CNS it was 55.3%. Also, the growth with SF-295 CNS was 13.5%; with SF-539 CNS it was -19.3% (active); with UACC-257 melanoma, 51.4%; with M14 melanoma, 17.5%.
Consider `COc1cc(C2CC(c3ccc(Nc4nc(NCCO)nc(NCCO)n4)cc3)=NN2c2cc(Cl)cc(Cl)c2)cc(OC)c1OC` (stereo not given), for which the growth in the assay on DU-145 prostate was 12.8%; with K-562 leukemia, 2.02% (active); with MALME-3M melanoma it was -66.3% (active); in the assay with MDA-MB-231 breast it was -19.2% (active); with RXF 393 renal, -42.5% (active); with SF-268 CNS, -33.3% (active). The growth in the assay with SF-295 CNS was 6.18% (active); with SF-539 CNS, -61.3% (active); in the assay on UACC-257 melanoma, 13.2%; in the assay on M14 melanoma, -14.3% (active).
As for `COc1cc(/C=C/C(=O)c2cccs2)ccc1OCc1ccc(Cl)nc1`, the growth is 47.7% in the assay on DU-145 prostate; 41.3% in the assay with K-562 leukemia; 81.9% with MALME-3M melanoma; 82.8% in the assay with MDA-MB-231 breast; 94.9% with RXF 393 renal; 85.1% in the assay with SF-268 CNS. In addition, the growth in the assay on SF-295 CNS is 105%; with SF-539 CNS, 91%; with UACC-257 melanoma, 91.3%; with M14 melanoma, 82%.
In the case of `O=c1c2ccccc2oc2ccc(OCCCCCCN3CCCCCC3)cc12`, the growth in the assay with DU-145 prostate is 65.6%; in the assay with K-562 leukemia, 2.32% (active); in the assay on MALME-3M melanoma it was -47.2% (active); with MDA-MB-231 breast, 43.7%; in the assay with RXF 393 renal, 36.8%; in the assay on SF-268 CNS, 61.7%. In addition, the growth with SF-295 CNS is 38.9%; with SF-539 CNS, 54.9%; in the assay with UACC-257 melanoma, 2.49% (active); in the assay with M14 melanoma, -32% (active).
`C/C(=N\NC(=O)c1ccncc1)c1ccc(N)cc1`: the growth in the assay with DU-145 prostate is 107%; in the assay with K-562 leukemia, 83.6%; in the assay with MALME-3M melanoma it was 98.5%; in the assay with MDA-MB-231 breast, 98.4%; in the assay on RXF 393 renal, 106%; in the assay on SF-268 CNS, 99.2%. The growth is 99.4% with SF-295 CNS, 98.5% in the assay with SF-539 CNS, 93% in the assay on UACC-257 melanoma and 102% with M14 melanoma.
Take `O=c1[nH]c2ccccc2cc1-c1nc2ccncc2[nH]1`: the growth is 78.8% in the assay on DU-145 prostate; 79.1% in the assay with K-562 leukemia; 113% with MALME-3M melanoma; 98.3% in the assay with MDA-MB-231 breast; 72.5% in the assay on RXF 393 renal; 96.6% with SF-268 CNS. For the same molecule, the growth in the assay on SF-295 CNS was 78.1%; in the assay with SF-539 CNS it was 79.1%; with UACC-257 melanoma it was 111%; with M14 melanoma, 87.3%.
